# From PubChem BioAssay (EPA / NIEHS)
# Several values for one entry are separate records, joined by “and”; a condition that tells them apart may be missing. Equal values may be shown once. Where a structure was tested more than once in an assay, its records may differ in their call. Activity calls are given as the source filed them. The calls were made as follows: active = hit-call score of the fitted dose curve at least 0.9, where 1 is the maximum; inactive = score below 0.9.
# Read-out: not listed separately
# Assay: BSK_3C_Vis: BioMAP Diversity Plus: 3C Assay for Morphology Visualization (AID 2283025);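 also: fitted both ways so gain or loss versus DMSO counts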;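 as to AC50: light microscopy image of cell morphology used as background control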
# Conditions: primary human endothelial cells (HUVEC)
# How it was run: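 Human umbilical vein endothelial cell morphology was inspected by light microscopy 24 h after chemical dosing; scored bidirectionally relative to DMSO.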
Structure (SMILES),AC50,outcome
c1ccc2c(c1)ccc1ncccc12,38.9 µM (active),
CC1OC1C1CCC2(C)OC2C1 (configuration not stated),,inactive
CCCCC/C=C\C/C=C\CCCCCCCC(=O)OC,37.5 µM (active),
COc1ccc2nc(N)sc2c1,,inactive

# Read-out: Pselectin, SELP (gene 6403)
# Assay: BSK_4H_Pselectin: BioMAP Diversity Plus: 4H Assay for Pselectin Biomarker Activity (AID 2283026)
# Conditions: primary human endothelial cells (HUVEC); actives raise or lower the signal
# How it was run: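 Primary human umbilical vein endothelial cells were treated 24 h, and cell-surface P-selectin was then quantified by ELISA. Bidirectional fit versus DMSO; cytotoxicity checked in parallel cultures by SRB total-protein staining.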
Structure (SMILES),AC50,outcome
c1ccc2c(c1)ccc1ncccc12,20 µM (active),
CC1OC1C1CCC2(C)OC2C1 (configuration not stated),,inactive
CCO[Si](C)(OCC)OCC,,inactive
CCOC(=O)c1ccccc1C(=C1C=C(Br)C(=O)C(Br)=C1)c1cc(Br)c(O)c(Br)c1,21.9 µM (active) and 19.8 µM (active),
CCCCC/C=C\C/C=C\CCCCCCCC(=O)OC,20 µM (active),
COc1ccc2nc(N)sc2c1,,inactive

# Read-out: not listed separately
# Assay: BSK_BE3C_SRB: Viability Assessment in the BioMAP Diversity Plus: BE3C Assay (AID 2283028);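 as to AC50: fitted both ways so AC50 may mark signal gain or loss versus DMSO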
# Conditions: primary human bronchial epithelial cells
# How it was run: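 Human bronchial epithelial primary cells in confluent culture, 24 h after chemical dosing; total protein by 0.1% SRB staining after 10% TCA fixation, read at 560 nm. Bidirectional fitting versus DMSO baseline.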
Structure (SMILES),outcome,AC50
c1ccc2c(c1)ccc1ncccc12,inactive,
CC1OC1C1CCC2(C)OC2C1 (configuration not stated),inactive,
CCO[Si](C)(OCC)OCC,inactive,
CCOC(=O)c1ccccc1C(=C1C=C(Br)C(=O)C(Br)=C1)c1cc(Br)c(O)c(Br)c1,inactive,12.5 µM (active)
CCCCC/C=C\C/C=C\CCCCCCCC(=O)OC,inactive,
COc1ccc2nc(N)sc2c1,inactive,
